Experimental findings from PMC7862700, “An all-to-all approach to the identification of sequence-specific readers for epigenetic DNA modifications on cytosine” are described below.

Common to all, as to assay: DAPPL (digital affinity profiling via proximity ligation, sequencing); 10 mM Tris-HCl pH 7.5, 50 mM NaCl, 1 mM DTT, 4% glycerol, room temperature, 30 min; GST-TFs on glutathione beads, 16-mer random dsDNA library, 0.1% formaldehyde crosslink after washing; high values mean tight binding
One assay concerns the target ELF1 (Homo sapiens, UniProt P32519 1-619). As to conditions: protein: recombinant; tags: N-terminal GST; dsDNA, one strand shown. A digest of the protocol:
(§1)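 Human transcription factors carrying a GST fusion were produced in yeast, bound to glutathione beads, tagged with DNA barcodes and pooled together with a tag-only sample. Each pool was held with 200 nmole of a random double-stranded 16-mer DNA library in Tris/NaCl/DTT/glycerol buffer for 30 min at room temperature, then washed, crosslinked in 0.1% formaldehyde, proximity-ligated with BsaI/T4 ligase (1 h, 37 °C), PCR-amplified and sequenced on an Illumina NextSeq500. Binding signal is the read frequency of each hexamer for a given factor divided by its frequency in the tag-only sample.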

A further assay addresses T1, ELK3 (Homo sapiens, UniProt P41970 1-407).
T1 sequence: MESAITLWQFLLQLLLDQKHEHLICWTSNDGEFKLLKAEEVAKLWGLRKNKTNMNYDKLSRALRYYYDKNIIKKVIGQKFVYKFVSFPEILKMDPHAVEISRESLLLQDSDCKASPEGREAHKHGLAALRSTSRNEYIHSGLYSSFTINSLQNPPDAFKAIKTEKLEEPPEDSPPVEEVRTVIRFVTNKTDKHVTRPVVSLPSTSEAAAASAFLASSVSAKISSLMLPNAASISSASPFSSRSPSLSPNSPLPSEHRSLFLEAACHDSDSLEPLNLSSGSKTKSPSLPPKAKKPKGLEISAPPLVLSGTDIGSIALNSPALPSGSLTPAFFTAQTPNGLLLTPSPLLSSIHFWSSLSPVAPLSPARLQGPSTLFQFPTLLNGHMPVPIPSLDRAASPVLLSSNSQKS
The conditions noted are these: protein: recombinant; tags: N-terminal GST; dsDNA, one strand shown. In short, it runs like this:
as §1

For a further assay, the target named is HSF1 (Homo sapiens, UniProt Q00613 1-529). The conditions noted are these: protein: recombinant; tags: N-terminal GST; chain copies: 3; dsDNA, one strand shown. In short, it runs like this:
as §1

Another assay addresses T2, ELK4 (Homo sapiens, UniProt P28324-2 1-405).
T2 sequence: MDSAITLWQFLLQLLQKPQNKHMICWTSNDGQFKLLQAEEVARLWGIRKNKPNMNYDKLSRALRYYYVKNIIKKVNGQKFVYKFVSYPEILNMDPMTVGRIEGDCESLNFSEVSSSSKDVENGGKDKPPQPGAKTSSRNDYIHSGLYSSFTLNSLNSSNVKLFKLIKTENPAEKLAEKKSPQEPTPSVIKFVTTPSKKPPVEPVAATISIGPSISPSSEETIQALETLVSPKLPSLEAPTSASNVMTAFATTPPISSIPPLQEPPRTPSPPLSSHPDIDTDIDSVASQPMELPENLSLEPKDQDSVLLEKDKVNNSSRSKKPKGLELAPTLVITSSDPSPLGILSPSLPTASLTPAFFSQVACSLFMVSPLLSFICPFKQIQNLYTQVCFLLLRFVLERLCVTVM
The conditions noted are these: protein: recombinant; tags: N-terminal GST; dsDNA, one strand shown. In short, it runs like this:
as §1

Another assay deals with T3, ELF3 (Homo sapiens, UniProt P78545 1-371).
T3 sequence: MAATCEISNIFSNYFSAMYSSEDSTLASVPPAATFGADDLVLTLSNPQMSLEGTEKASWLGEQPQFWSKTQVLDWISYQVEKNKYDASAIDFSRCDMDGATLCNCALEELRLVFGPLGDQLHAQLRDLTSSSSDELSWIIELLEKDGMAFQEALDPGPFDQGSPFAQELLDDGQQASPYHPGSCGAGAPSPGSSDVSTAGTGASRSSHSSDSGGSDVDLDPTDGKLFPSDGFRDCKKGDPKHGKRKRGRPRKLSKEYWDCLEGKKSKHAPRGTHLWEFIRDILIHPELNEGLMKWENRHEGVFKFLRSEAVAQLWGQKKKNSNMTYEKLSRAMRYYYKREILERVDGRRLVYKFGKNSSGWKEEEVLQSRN
The conditions noted are these: protein: recombinant; tags: N-terminal GST; dsDNA, one strand shown. A digest of the protocol:
as §1

The target of a further assay is CRX (Homo sapiens, UniProt O43186 1-299). The conditions noted are these: protein: recombinant; tags: N-terminal GST; dsDNA, one strand shown. In short, it runs like this: as §1
CRX, sequence (O43186 whole entry): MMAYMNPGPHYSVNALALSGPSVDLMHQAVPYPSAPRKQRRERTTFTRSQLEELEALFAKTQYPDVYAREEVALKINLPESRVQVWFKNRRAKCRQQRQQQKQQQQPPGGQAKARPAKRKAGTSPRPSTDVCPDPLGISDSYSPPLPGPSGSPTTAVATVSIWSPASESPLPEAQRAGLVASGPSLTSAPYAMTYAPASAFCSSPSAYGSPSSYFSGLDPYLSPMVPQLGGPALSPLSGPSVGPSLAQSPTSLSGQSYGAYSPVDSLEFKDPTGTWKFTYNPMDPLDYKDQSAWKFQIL
Another assay deals with T4, ERF (Homo sapiens, UniProt P50548 1-548).
T4 sequence: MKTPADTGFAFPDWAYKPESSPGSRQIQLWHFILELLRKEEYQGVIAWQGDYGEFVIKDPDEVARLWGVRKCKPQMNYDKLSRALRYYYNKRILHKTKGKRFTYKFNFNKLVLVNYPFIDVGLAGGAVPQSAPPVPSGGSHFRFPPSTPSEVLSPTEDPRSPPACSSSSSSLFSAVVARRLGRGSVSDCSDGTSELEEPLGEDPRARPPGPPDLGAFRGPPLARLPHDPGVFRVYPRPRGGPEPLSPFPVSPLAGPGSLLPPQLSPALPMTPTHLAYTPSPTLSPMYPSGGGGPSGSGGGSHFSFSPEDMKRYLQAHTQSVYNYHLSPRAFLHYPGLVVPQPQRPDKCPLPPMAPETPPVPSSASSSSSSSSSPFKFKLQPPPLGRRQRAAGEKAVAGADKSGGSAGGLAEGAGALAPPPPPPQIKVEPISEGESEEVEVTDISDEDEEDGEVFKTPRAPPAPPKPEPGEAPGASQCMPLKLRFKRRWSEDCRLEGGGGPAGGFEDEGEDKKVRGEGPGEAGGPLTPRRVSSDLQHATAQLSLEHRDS
As to conditions: protein: recombinant; tags: N-terminal GST; dsDNA, one strand shown. In short, it runs like this: as §1

For the next assay, the target named is T5, ETV3L (Homo sapiens, UniProt Q6ZN32 1-361).
T5 sequence: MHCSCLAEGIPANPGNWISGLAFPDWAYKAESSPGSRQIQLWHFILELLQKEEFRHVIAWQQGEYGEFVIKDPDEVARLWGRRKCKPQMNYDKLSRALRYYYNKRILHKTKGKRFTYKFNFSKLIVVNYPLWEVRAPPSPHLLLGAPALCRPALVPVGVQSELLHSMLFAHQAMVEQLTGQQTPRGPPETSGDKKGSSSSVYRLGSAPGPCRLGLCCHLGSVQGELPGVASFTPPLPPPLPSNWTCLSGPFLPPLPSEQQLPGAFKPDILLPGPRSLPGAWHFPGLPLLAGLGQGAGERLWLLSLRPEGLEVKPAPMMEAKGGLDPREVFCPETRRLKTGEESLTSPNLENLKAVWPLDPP
As to conditions: protein: recombinant; tags: N-terminal GST; dsDNA, one strand shown. A digest of the protocol: as §1

Another assay addresses T6, ETV7 (Homo sapiens, UniProt Q9Y603 1-341).
T6 sequence: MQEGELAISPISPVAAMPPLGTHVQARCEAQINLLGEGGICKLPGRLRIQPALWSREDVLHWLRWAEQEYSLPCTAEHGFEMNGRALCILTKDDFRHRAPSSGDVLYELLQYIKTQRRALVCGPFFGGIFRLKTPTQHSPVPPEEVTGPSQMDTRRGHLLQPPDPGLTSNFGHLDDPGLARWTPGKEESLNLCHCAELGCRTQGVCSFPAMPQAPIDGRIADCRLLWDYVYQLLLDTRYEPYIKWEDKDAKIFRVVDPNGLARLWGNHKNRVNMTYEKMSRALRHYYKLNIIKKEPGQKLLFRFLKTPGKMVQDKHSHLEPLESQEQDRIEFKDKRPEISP
The conditions noted are these: protein: recombinant; tags: N-terminal GST; dsDNA, one strand shown. A digest of the protocol: as §1

HSF1, sequence (Q00613 whole entry): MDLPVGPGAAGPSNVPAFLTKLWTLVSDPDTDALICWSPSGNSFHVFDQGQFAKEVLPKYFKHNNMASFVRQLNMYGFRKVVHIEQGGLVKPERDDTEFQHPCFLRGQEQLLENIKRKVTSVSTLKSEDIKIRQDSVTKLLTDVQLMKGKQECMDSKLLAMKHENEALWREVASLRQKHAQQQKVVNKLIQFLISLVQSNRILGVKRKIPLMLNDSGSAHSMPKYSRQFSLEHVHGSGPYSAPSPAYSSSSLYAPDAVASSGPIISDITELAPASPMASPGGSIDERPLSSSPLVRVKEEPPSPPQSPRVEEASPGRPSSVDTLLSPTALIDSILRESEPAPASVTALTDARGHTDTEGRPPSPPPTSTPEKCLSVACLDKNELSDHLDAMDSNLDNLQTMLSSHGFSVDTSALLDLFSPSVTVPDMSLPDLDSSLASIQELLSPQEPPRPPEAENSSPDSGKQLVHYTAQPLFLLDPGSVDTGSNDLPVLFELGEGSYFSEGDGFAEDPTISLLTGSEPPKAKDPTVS
ELF1, sequence (P32519 whole entry, the tested form may be a part): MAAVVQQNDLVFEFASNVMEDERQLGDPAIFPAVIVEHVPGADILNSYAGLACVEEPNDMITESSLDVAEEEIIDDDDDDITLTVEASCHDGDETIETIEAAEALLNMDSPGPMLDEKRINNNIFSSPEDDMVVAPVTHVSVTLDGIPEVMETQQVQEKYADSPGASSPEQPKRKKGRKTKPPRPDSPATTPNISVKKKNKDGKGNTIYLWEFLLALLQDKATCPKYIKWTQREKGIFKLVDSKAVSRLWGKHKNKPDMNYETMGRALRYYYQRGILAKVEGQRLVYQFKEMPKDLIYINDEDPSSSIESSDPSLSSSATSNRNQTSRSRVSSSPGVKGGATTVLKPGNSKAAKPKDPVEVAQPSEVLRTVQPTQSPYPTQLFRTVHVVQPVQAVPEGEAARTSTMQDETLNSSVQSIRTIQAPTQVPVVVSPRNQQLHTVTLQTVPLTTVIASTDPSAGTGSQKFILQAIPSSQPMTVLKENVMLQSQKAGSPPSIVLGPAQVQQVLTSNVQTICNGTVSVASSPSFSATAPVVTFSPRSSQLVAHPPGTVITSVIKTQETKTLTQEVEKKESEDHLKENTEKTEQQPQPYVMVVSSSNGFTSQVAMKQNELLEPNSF

Take GATCAT: the binding signal with ELF1 was 1.01 fold enrichment (6-mer frequency, TF over GST control); in the assay with ELK3, 1.1 fold enrichment (6-mer frequency, TF over GST control); in the assay with HSF1, 1.3 fold enrichment (6-mer frequency, TF over GST control); with ELK4 it was 1.07 fold enrichment (6-mer frequency, TF over GST control); with ELF3 it was 1.05 fold enrichment (6-mer frequency, TF over GST control); with CRX, 1.48 fold enrichment (6-mer frequency, TF over GST control). Further, the binding signal with ERF was 1.09 fold enrichment (6-mer frequency, TF over GST control); with ETV3L, 1 fold enrichment (6-mer frequency, TF over GST control); in the assay with ETV7, 1.04 fold enrichment (6-mer frequency, TF over GST control).
